Screens from PubChem.
GIRK2 activator = Activators of human GIRK2-containing channels. P48051. HEK293 GIRK2/NPY4 cells, thallium flux fluorescence. activation (% efficacy), % for hits at 37.5 µM. 34,000 tested, under 10 active. AID 1259324;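 active means primary screen hit, no activity in plain HEK293 cells, and in GIRK2-only cells above 5% efficacy rising with concentration; inactive means the rest, including fluorescent compounds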;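 further: efficacy is normalized control-subtracted fluorescence 15 s after thallium addition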
Target sequence (P48051 whole entry, looked up): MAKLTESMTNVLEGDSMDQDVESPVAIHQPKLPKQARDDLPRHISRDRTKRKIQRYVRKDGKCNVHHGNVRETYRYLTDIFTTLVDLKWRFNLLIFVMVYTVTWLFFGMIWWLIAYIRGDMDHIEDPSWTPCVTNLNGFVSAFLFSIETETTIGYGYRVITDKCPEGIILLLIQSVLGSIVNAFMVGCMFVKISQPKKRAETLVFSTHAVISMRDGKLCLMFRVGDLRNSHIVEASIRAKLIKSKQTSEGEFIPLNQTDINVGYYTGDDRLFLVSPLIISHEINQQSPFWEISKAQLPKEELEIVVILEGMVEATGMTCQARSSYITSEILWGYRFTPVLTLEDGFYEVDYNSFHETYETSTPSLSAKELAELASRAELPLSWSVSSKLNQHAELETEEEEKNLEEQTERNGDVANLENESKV
GluA2 TARP mod = GluA2-stargazin AMPA receptor complex modulation | HEK293 GluA2+stargazin, membrane potential dye (FDSS), glutamate EC50; hits were called plate by plate, in both directions | 40,000 compounds, 3.5% hits | calls only at 30 µM | O88602+P19491;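 active means any of four per-well response measures lying three or more SD from its plate-wide compound average, in either direction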
Calls only; . = inactive; / = no result given; + = active, no number. The sample as a whole holds a higher share of hits than the screen did.

SMILES | GIRK2 activator | GluA2 TARP mod
CC1(C)N=C(SCC(=O)Nc2ccc(F)cc2F)C(c2ccccc2)=N1 | . | .
COc1ccc(Cl)cc1S(=O)(=O)NCC1CCN(C(=O)c2ccccc2F)CC1 | . | .
O=C(NCC(c1ccc(F)cc1)N1CCOCC1)NC1CCCCC1 (stereo not drawn) | / | .
C=C(C)Cn1c(=O)c2c(nc3n(-c4cc(OC)ccc4OC)c(-c4ccccc4)cn23)n(C)c1=O | . | +
COC(=O)c1ccc(C(=O)OC)c(NC(=O)CN2C(=O)c3ccccc3S2(=O)=O)c1 | . | .
O=C(C1CCCC1)N1CCc2ccc(NS(=O)(=O)Cc3ccccc3)cc21 | . | +
COc1ccc(CCC(=O)NCC(O)c2ccc(C(F)(F)F)cc2)cc1 (stereo not drawn) | . | /
CN(C)C(CNC(=O)C1(c2ccccc2)CCOCC1)c1ccsc1 (stereo not drawn) | . | .
O=S(=O)(c1ccc(F)c(Cl)c1)N1CCC(c2cccs2)CC1 | . | .
CS(=O)(=O)N1CCC(CNC(=O)c2ccccn2)CC1 | . | .
Cc1cc(NC(=O)Cn2cnc(C(C)C)cc2=O)no1 | . | .
COc1ccc(Br)cc1C1SCCN1S(=O)(=O)c1cccc(C)c1 (stereo not drawn) | / | +
O=C(Cc1csc(Nc2ccccc2)n1)NCCc1ccccc1 | . | .
O=C(NCC1(O)CCOCC1)C(=O)Nc1ccc(F)c(F)c1 | . | +
COc1ccc(C2(CNC(=O)c3c(F)cccc3F)CCCC2)cc1 | . | /
COc1ccccc1CNC(=O)CCc1csc(NC(=O)c2ccc[nH]c2=O)n1 | / | .
CCCNC(=O)c1ccc(Cn2c(SCC(=O)NC(C)C)nc3ccccc3c2=O)cc1 | . | .
Cn1c(=O)c(C(=O)NCCc2ccc(S(N)(=O)=O)cc2)cc2cccnc21 | . | .
COc1ccc(S(=O)(=O)Nc2ccc3c(c2)N(C(=O)C(C)(C)C)CC3)c(C)c1 | . | .
Cn1nc(CNC(=O)c2cccc(C#N)c2)c2ccccc2c1=O | . | +
Cc1cc(=O)[nH]c(-n2nc(C)c(CCC(=O)NCc3ccccc3Cl)c2C)n1 | . | .
CC1CCCCN1C(=O)CSc1nc(-c2ccccc2)[nH]c1S(=O)(=O)c1ccccc1 (stereo not drawn) | . | +
Cc1nc(N2CCN(C(=O)Nc3cccc(F)c3C)CC2)cc(-n2ccnc2)n1 | . | .
Cc1ccc(NC(=O)N2CCC3(CC2)NC(=O)N(Cc2ccc(Cl)cc2)C3=O)cc1F | . | +
COCCCNC(=O)C(=O)Nc1ccc([N+](=O)[O-])cc1 | / | +
SMILES | GIRK2 activator | GluA2 TARP mod
COc1cc(OC)cc(C(=O)N2CCN(c3ccc(-c4ccncc4)nn3)CC2)c1 | . | +
Cc1ccc(C)c(Cn2c(=O)c3c(nc4oc(-c5ccc(F)cc5)cn43)n(C)c2=O)c1 | / | .
CC(C)Sc1cccc(C(=O)Nc2sccc2C#N)c1 | / | +
CC(=O)c1cccc(S(=O)(=O)Nc2ccc(CC(=O)N(C)C)cc2)c1 | . | .
COc1ccc(S(=O)(=O)c2cnc(SCC(=O)Nc3cccc(SC)c3)[nH]c2=O)cc1 | . | /
COc1ccc(-c2c(NC(=O)c3cccs3)sc3ccccc3c2=O)cc1 | . | .
O=c1ccc(-c2cccs2)nn1CCCNS(=O)(=O)c1ccc(Cl)c(Cl)c1 | . | .
CCOc1ccccc1NC(=O)Cn1c(=O)n(C(C)C)c(=O)c2nscc21 | . | +
Cc1nn(-c2nc3ccccc3[nH]2)c(=O)c2ccccc12 | / | +
Cc1cc(C)n(CCNC(=O)Cn2c3c(c4ccccc42)CCC3)n1 | . | .
COc1ccc(Cl)cc1S(=O)(=O)N1CCN(S(=O)(=O)c2cc(Cl)ccc2OC)CC1 | / | .
CCOc1ccc(-c2nc(S(=O)(=O)c3ccccc3)c(N3CCOCC3)o2)cc1 | . | .
Cc1ccc(NS(=O)(=O)c2ccccc2)c(C(=O)c2ccccc2)c1 | / | +
CC(C)C(=O)Nc1ccc(SCC(=O)NCc2ccc3c(c2)OCO3)nn1 | . | .
CC(C)CCn1c(C2CC(=O)N(Cc3ccc(F)cc3)C2)nc2ccccc21 (stereo not drawn) | / | .
COc1cc(Cl)c(S(=O)(=O)N2CCN(CCO)CC2)cc1Cl | . | /
COc1ccc(C2(CNC(=O)NCc3cccs3)CCCC2)cc1 | . | .
O=C1Cc2cc(NC(=O)Nc3ccc(Cl)cc3)ccc2N1 | . | .
CCOc1ccc(S(=O)(=O)NCC2CCN(C(=O)Oc3ccccc3)CC2)cc1F | . | .
COc1ccc(S(=O)(=O)N2CCSC2c2ccc(Br)cc2)cc1 (stereo not drawn) | / | .
CC1CCN(C(=O)CN2C(=O)NC3(CCC(C)CC3)C2=O)CC1 (stereo not drawn) | . | .
COc1ccc(CCC(=O)N2CCN(c3ccc(-c4ccc(C)cc4)nn3)CC2)cc1 | . | .
O=C(Cc1c[nH]c2ccccc12)N1CCN(c2ccc(N3CCCC3)nn2)CC1 | . | +
Cc1ccc(C(CNC(=O)COc2ccc3ccccc3c2)N(C)C)cc1 (stereo not drawn) | . | +
O=C(c1ccc([N+](=O)[O-])o1)N(CCN1CCOCC1)c1nc2c(F)cccc2s1 | . | +
SMILES | GIRK2 activator | GluA2 TARP mod
COC(=O)C1=C(C)NC(=O)NC1c1ccc(OCc2ccccc2)cc1 (stereo not drawn) | / | .
Cc1cc([N+](=O)[O-])ccc1NC(=O)c1ccc(=O)n(Cc2c(F)cccc2Cl)c1 | . | .
CC(C)(C)c1cc(NCCCn2ccnc2)n2ncc(-c3ccccc3)c2n1 | . | .
O=C(Nc1ccc(F)c(Cl)c1)N1CCC2(CC1)NC(=O)N(CCc1ccccc1)C2=O | . | +
COc1ccccc1NC(=O)c1ccc(=O)n(Cc2cccc([N+](=O)[O-])c2)c1 | . | .
COCCn1c(=O)c2c(nc(-n3nc(C)cc3C)n2Cc2ccc(F)cc2)n(C)c1=O | . | +
COc1cc(OC)cc(C(=O)NCC2(c3ccccc3)CCOCC2)c1 | . | .
O=C(NCCOc1ccc2nnc(-c3ccccc3Cl)n2n1)Nc1ccccc1F | . | .
COc1ccc(CNC(=O)C(=O)NCCC2CCCCN2S(=O)(=O)c2ccccc2)cc1 (stereo not drawn) | / | .
COc1ccc(CCS(=O)(=O)NCC(O)c2ccc(C(F)(F)F)cc2)cc1 (stereo not drawn) | . | +
COc1cccc(C(CNC(=O)Nc2ccccc2)N2CCOCC2)c1 (stereo not drawn) | . | .
COc1cccc(C(CNC(=O)Nc2ccc(Cl)cc2)N2CCOCC2)c1 (stereo not drawn) | . | +
COc1ccc(-n2c(C)nc3ccc(NC(=O)c4ccc(F)c(F)c4)cc3c2=O)cc1 | / | +
O=C1CC(c2nc3ccccc3n2Cc2c(F)cccc2Cl)CN1Cc1ccccc1 (stereo not drawn) | / | +
Cc1ccc(CNC(=O)CSc2nnc(-c3ccncc3)o2)cc1 | . | .
CCCNC(=O)CCCCn1c(=O)c2ccccc2n(CC(=O)Nc2ccccc2Cl)c1=O | . | +
CSCCn1c(=NC(=O)c2ccc(Cl)s2)sc2cc(S(C)(=O)=O)ccc21 | / | .
Cc1cc(C(F)F)n2nc(C(=O)Nc3ccc(Br)cc3)nc2n1 | / | .
CC(C)S(=O)(=O)c1cccc(C(=O)Nc2sccc2C#N)c1 | . | .
COc1ccc(Nc2cc(C)nc(-n3cc([N+](=O)[O-])cn3)n2)cc1Cl | . | +
COCCNC(=O)C(=O)NCC1(c2cccs2)CC1 | . | .
O=C(/C=C/c1ccc2c(c1)OCO2)NCC1CCN(C(=O)c2cc3ccccc3o2)CC1 | . | +
